An excerpt weighted towards active compounds, which were near 7.7% of everything screened.
PD-1 reverse act = activators reversing PD-1 mediated T-cell inhibition. activation, % (test concentration not listed). 29,000 tested, under 10 active. AID 2316. primary human CD4 T cells, PD-L1 beads, CellTiter-Glo 96 h; call rule not given here;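 also: 0% = median vehicle wells and 100% = positive control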
NOMO-1 viab = STK33 inhibitor candidate reducing NOMO-1 cell viability | AID 2330 | NOMO-1 AML viability, CellTiter-Glo luminescence, 72 h | 7.5% of 37,000 active | inhibition, % (concentration not given with the values); in the data active = inhibition above about 80%; inconclusive = no clear call, values can overlap the other calls
Hedgehog inh = Sonic Hedgehog pathway inhibition; 2.1% of 22,000 active; Shh-LIGHT2 Gli-luciferase reporter, 30 h; inhibition, % (test concentration not listed);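 active = mean inhibition across valid replicates above about 65%, limit read from the data; inconclusive = mean under the limit, yet half or more replicates past it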;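 also: pathway switched on by Shh-conditioned medium diluted 1 in 25 in low serum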
* marks the source's active call; other numbers are inactive results; u = inconclusive; x = no result given.

SMILES | PD-1 reverse act | NOMO-1 viab | Hedgehog inh
Cc1ccc(S(=O)(=O)CCSc2sc(C#N)c3c2C(=O)CC(C)(C)C3)cc1 | -2 | 94* | 66*
S=C1C=C(N2CCCCC2)CC(c2ccc(Cl)cc2)S1 (configuration not stated) | -2 | 41 | x
CSc1nc(SCC(=O)N(c2ccccc2)c2ccccc2)c2c3c(sc2n1)CCC3 | x | -8 | x
COC(=O)c1ccc(CSc2n[nH]c(-c3ccccc3OC)n2)o1 | x | 114* | x
O=C(CCN1C(=O)c2ccccc2C1=O)Nc1ccc(NC(=O)c2ccco2)cc1 | 0 | 26 | x
C[C@@H]1CN([C@H](C)CO)C(=O)c2cccc(NC(=O)Nc3ccc(C(F)(F)F)cc3)c2O[C@H]1CN(C)Cc1ccc(Oc2ccccc2)cc1 | -2 | 71 | -16
C=CCn1c(CSc2nc(N)cc(N)n2)n[nH]c1=S | 1 | 2 | x
COc1ccccc1CCNC(=O)c1cc(-c2ccncc2)nc2c(C)c(Cl)ccc12 | x | 47 | x
C[C@H]1CN([C@@H](C)CO)C(=O)c2cc(NS(=O)(=O)c3ccc(F)cc3)ccc2O[C@@H]1CN(C)Cc1ccc(C(=O)Nc2ccccc2N)cc1 | 0 | 7 | x
Cc1cc(OCC(=O)Nc2cc(-c3nc4ccccc4o3)ccc2C)ccc1Cl | -4 | 43 | x
CC(C)CC(NC(=O)Nc1cccc2ccccc12)C(=O)O (configuration not stated) | 0 | 8 | -31
Cc1ccc(C(C)C)c(OCC(=O)Nc2ccccc2C#N)c1 | -4 | 17 | x
Cn1c(SCC(=O)Nc2cccc3ccccc23)nnc1-c1ccc(F)cc1 | 0 | 15 | x
O=C(Nc1cc(C(F)(F)F)cc(C(F)(F)F)c1)C(=S)NCCNc1cccc2ccccc12 | 1 | 65 | 23
COc1ccc(-c2cc(SCCN3CCOCC3)c(C#N)c(-c3ccccc3)n2)cc1 | -1 | 29 | u
C[C@H](CO)N1C[C@H](C)[C@@H](CN(C)Cc2ccc(Oc3ccccc3)cc2)Oc2c(NC(=O)Nc3ccc4c(c3)OCO4)cccc2C1=O | x | 60 | 39
C[C@@H]1CN([C@@H](C)CO)C(=O)c2cccc(NC(=O)Nc3ccc(F)cc3)c2O[C@@H]1CN(C)C(=O)Nc1cccc2ccccc12 | -4 | 96* | u
C[C@@H]1CN([C@H](C)CO)C(=O)c2cccc(NC(=O)Nc3ccc(C(F)(F)F)cc3)c2O[C@@H]1CN(C)C(=O)NC1CCCCC1 | -6 | 117* | -53
Oc1cc(O)cc(/C=C/c2ccc(O)c(O)c2)c1 | x | 113* | 82*
C[C@H](CO)N1C[C@H](C)[C@@H](CN(C)Cc2ccncc2)Oc2ccc(NC(=O)Cc3cn(C)c4ccccc34)cc2C1=O | -2 | 92* | 3
COc1cc2c(cc1NC(=O)CCOc1ccccc1C)oc1ccccc12 | x | 7 | x
OC(CNC1CCCC1)Cn1c2ccc(Cl)cc2c2cc(Cl)ccc21 (configuration not stated) | -17 | 119* | x
C=C1C(=O)O[C@H]2C1CCC(C)=C1C(=O)C=C(C)[C@@H]12 (some centres not stated) | 1 | 115* | -9
CCOC(=O)c1cc(NC(=O)CN2C(=O)COc3ccc(Cl)cc32)ccc1Cl | x | 20 | x
C[C@@H]1CN([C@@H](C)CO)C(=O)c2cc(NC(=O)Cc3cn(C)c4ccccc34)ccc2O[C@@H]1CN(C)Cc1ccc(-c2ccccc2)cc1 | x | 113* | x
SMILES | PD-1 reverse act | NOMO-1 viab | Hedgehog inh
COc1ccccc1N(CC(=O)N(C)C)S(=O)(=O)c1ccc(C)cc1 | 1 | 19 | x
CCC(Sc1nnnn1C)C(=O)Nc1cccc([N+](=O)[O-])c1 (configuration not stated) | x | 1 | x
COc1ccc(CN(C)C[C@@H]2OCCCC[C@@H](C)Oc3ccc(NS(=O)(=O)c4ccc(OC)cc4)cc3C(=O)N([C@H](C)CO)C[C@@H]2C)cc1 | 1 | 15 | x
CCOC(=O)c1c(NC(=O)C(C)Oc2ccccc2C)sc2c1CCCC2 (configuration not stated) | x | 7 | x
C=C1C2=C(O[C@H](/C(C)=C/C(C)CC(C)CC)[C@@H](O)[C@@H]2O)C(=O)N1OC (some centres not stated) | 0 | 107* | 19
Cc1cc(C)c2c(=O)[nH]c(SCC(=O)NCc3ccccc3)nc2n1 | 1 | 17 | x
Nc1ccc(OCC(O)C[n+]2ccccc2)cc1 (configuration not stated) | 0 | 2 | x
O=C1c2ccccc2C(=O)N1Cc1cc(NS(=O)(=O)c2ccccc2)ccc1Cl | x | 23 | x
O=C(CSc1nc2ccccc2c(=O)[nH]1)Nc1ccc(F)cc1F | x | 0 | x
COc1ccc(NC(=O)Nc2cccc3c2O[C@@H](CN(C)Cc2ccc4c(c2)OCO4)[C@@H](C)CN([C@H](C)CO)C3=O)cc1 | 0 | 89* | -21
COc1ccc(OC)c(-n2c(=S)[nH]c3cc(C(=O)Nc4ccc(C)c(Cl)c4)ccc3c2=O)c1 | 0 | -11 | -30
COc1ccc(S(=O)(=O)Nc2c(C)nc3nc[nH]n3c2=O)cc1 | 1 | 33 | x
C[C@@H]1CN([C@H](C)CO)C(=O)Cc2cc(NC(=O)Nc3ccc4c(c3)OCO4)ccc2O[C@H]1CN(C)Cc1ccc(Oc2ccccc2)cc1 | x | 117* | u
Cc1nc(CSc2nc3[nH]ncc3c(=O)n2-c2ccccc2)cs1 | x | 6 | x
Cc1ccc(S(=O)(=O)Nc2cccc3c2O[C@@H](CN(C)CC2CCCCC2)[C@@H](C)CN([C@H](C)CO)C3=O)cc1 | 0 | 51 | 88*
CCn1c(SCC(=O)Nc2cc(C)ccc2OC)nnc1-c1ccc(Cl)cc1 | -1 | 8 | x
Cn1c(=O)c2c(nc(N3CCOCC3)n2CCCN)n(C)c1=O | x | -9 | x
CCOc1ccc(-c2nc(SCc3ccc(C(=O)OC)o3)n[nH]2)cc1 | 0 | u | x
CC(C)NC(=O)Nc1ccc2c(c1)CC(=O)N([C@@H](C)CO)C[C@H](C)[C@@H](CN(C)Cc1ccc(C(=O)Nc3ccccc3N)cc1)O2 | -1 | 24 | x
C[C@H]1CN([C@@H](C)CO)C(=O)c2cccc(NC(=O)C3CC3)c2O[C@H]1CN(C)S(=O)(=O)c1ccc(F)cc1 | x | 16 | 2
C[C@H]1CN([C@@H](C)CO)C(=O)Cc2cc(NC(=O)Nc3ccc(C(F)(F)F)cc3)ccc2O[C@H]1CN(C)S(=O)(=O)c1ccccc1 | -2 | 102* | -9
COc1ccc(NC(=O)Cc2nc(-c3ccc(OC)cc3)cs2)cc1 | x | 26 | x
CCOC(=O)c1nn(-c2ccccc2)c(C#N)c1NC(=O)c1nn(CC)cc1Br | 2 | 115* | 66*

Screening results as filed in PubChem BioAssay.
